# Measurements: PubChem BioAssay (NCI)
# Compounds without any hit were thinned out: in the full panel of roughly 79,000, 15% have a hit. Unmarked numbers belong to inactive results. Calls of active or inactive are those of the source. No stated cut-off is given here; in the data, active means growth inhibition above about 70%; inactive means the rest.
# Test: NCI Yeast Anticancer Drug Screen. Data for the rad50 strain (AID 155);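 further: 0% = growth of vehicle-only cultures of the same strain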
# Conditions: S. cerevisiae rad50 strain growth inhibition; at 50.0 µM; active compounds read high
# How it was run: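 Readout: growth inhibition relative to vehicle-treated cultures. Compound exposure was carried out in a genetically defined yeast strain deficient in DNA damage repair.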
row,Compound,growth inhibition
1,O=[N+]([O-])c1cc(F)c(Sc2cc(Br)c([N+](=O)[O-])cc2F)cc1Br,8.85%
2,C=CS(=O)(=O)c1ccc(C)cc1,84% (active)
3,NC(CSSCC(N)C(=O)Nc1ccc2ccccc2c1)C(=O)Nc1ccc2ccccc2c1 (stereo not given),88.6% (active)
4,COc1ccc(C2=CCC3C4CC=C5CC(O)CCC5(C)C4CCC23C)s1 (stereo not given),59.7%
5,O=C(O)COc1ccccc1C(=O)O,4.55%
6,O=[N+]([O-])c1ccc(NNS(=O)(=O)c2ccccc2)c([N+](=O)[O-])c1,5.85%
7,CCOc1nc(N)nc(C)c1N=Nc1ccc(Cl)cc1,95.5% (active)
8,Nc1ccc2c(c1)CCc1ccccc1-2,83.3% (active)
9,O=c1c2cc3c(cc2c2cccc4c2n1CCC4)OCO3,71.2% (active)
10,O=C(COc1ccc(Br)cc1Br)N1N=C(c2ccc([N+](=O)[O-])o2)CC1(O)c1ccccc1 (stereo not given),19.4%
11,Nc1cc(Br)cc2c1[nH]c1ccc(Br)cc12,98.6% (active)
12,Clc1ccccc1CCc1cc(-c2ccccc2)n[nH]1,96.8% (active)
13,O=C(CSc1nnc(-c2ccc(N=Cc3ccc(Cl)cc3)cc2)o1)Nc1ccccc1Cl,54.8%
14,COC(=O)CCCCC(=O)N(C(C)C)C(C)C,-8.6%
15,CCc1ccccc1NC(=O)C(=O)CC(=O)c1ccc(Cl)s1,45.1%
16,CCNC(=S)N/N=C/c1ccccn1,81.5% (active)
17,[N-]=[N+]=Nc1c(C=O)c(=O)n(-c2ccccc2)c2ccccc12,67.2%
18,COc1cc2c(c(O)c1C)C(=O)C(Cl)=CC2=O,99.1% (active)
19,O=c1[nH]c(=O)c2cc([N+](=O)[O-])cc([N+](=O)[O-])c2[nH]1,50.6%
20,CCOC(=O)NC(=S)Nc1ccsc1,15.6%

row,Compound,growth inhibition
1,O=C(/C(O)=C(\O)C(=O)N(C1CCCCC1)C1CCCCC1)N(C1CCCCC1)C1CCCCC1,96.9% (active)
2,Nc1nccc2c1ncn2C1C=C(CO)C(O)C1O (stereo not given),38.5%
3,NC(=Nc1ccccc1)c1ccc2c(c1)c1c(n2Cc2ccccc2)CCCC1,99.3% (active)
4,CC/C(=C(/CC)c1ccc(O)cc1)c1ccc([O-])cc1.CC/C(=C(/CC)c1ccc(O)cc1)c1ccc([O-])cc1.O=C([CH-]C(=O)c1ccccc1)c1ccccc1.O=C([CH-]C(=O)c1ccccc1)c1ccccc1.[Ti+4],88.8% (active)
5,CC(=O)c1c(O)c2ccc(Cl)cc2[nH]c1=O,79.2% (active)
6,CCOC(=O)c1cnccc1CC1(C#N)c2ccccc2C=CN1C(=O)c1ccccc1 (stereo not given),86.7% (active)
7,O=c1cc(-c2ccccc2)oc(-c2ccccc2)c1,82.4% (active)
8,CCCCCC/C=C\C=O,67.7%
9,O=C1NC(=O)C(c2ccccc2)(c2ccccc2)C2CC3c4[nH]c5ccccc5c4CCN3CC12 (stereo not given),64.5%
10,Nc1ccc(-c2ccc(N)cc2S(=O)(=O)O)c(S(=O)(=O)O)c1,-27.6%
11,Oc1ccc2ccccc2c1/C=N\Sc1ccccc1,97.5% (active)
12,CCCC(C)c1ccc(O)cc1 (stereo not given),57.4%
13,CCOC(=O)/C(=C\c1ccc(Cl)cc1)C(C)=O,93.2% (active)
14,O=C(O)C(SC1=NNC2(C(=O)N1)c1ccccc1-c1ccccc12)SC1=NNC2(C(=O)N1)c1ccccc1-c1ccccc12,97.5% (active)
15,Cc1sc(Cc2ccccc2)nc1-c1ccc(N=Cc2ccc(N(CCOS(C)(=O)=O)CCOS(C)(=O)=O)cc2)cc1,94% (active)
16,CCCCc1ccc(Nc2nc(N)c3[nH]cnc3n2)cc1,82.1% (active)
17,O=C(c1c(F)c(F)c(F)c(F)c1F)n1c(=S)n(C(=O)c2c(F)c(F)c(F)c(F)c2F)c2ccccc21,42%
18,Cc1ccnc2sc3ccccc3c(=O)c12,86.8% (active)
19,O=[N+]([O-])c1ccc2c(c1)CCc1ccccc1-2,52.6%
20,NNc1ccc(Br)cc1,90.3% (active)

# Test: NCI Yeast Anticancer Drug Screen. Data for the mec2-1 strain (AID 157)
# Conditions: S. cerevisiae mec2-1 strain, at 5.0 µM (retest, dose inferred, filed as 0.5), active compounds read high
# How it was run: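 mec2-1 yeast strain, carrying an alteration in DNA damage repair or cell cycle control, was exposed to compounds; growth inhibition was measured relative to vehicle-treated controls.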
row,Compound,growth inhibition
1,O=[N+]([O-])c1cc(F)c(Sc2cc(Br)c([N+](=O)[O-])cc2F)cc1Br,-1%
2,C=CS(=O)(=O)c1ccc(C)cc1,6%
3,NC(CSSCC(N)C(=O)Nc1ccc2ccccc2c1)C(=O)Nc1ccc2ccccc2c1 (stereo not given),42%
4,COc1ccc(C2=CCC3C4CC=C5CC(O)CCC5(C)C4CCC23C)s1 (stereo not given),-17%
5,O=C(O)COc1ccccc1C(=O)O,-2%
6,O=[N+]([O-])c1ccc(NNS(=O)(=O)c2ccccc2)c([N+](=O)[O-])c1,-13%
7,CCOc1nc(N)nc(C)c1N=Nc1ccc(Cl)cc1,4%
8,Nc1ccc2c(c1)CCc1ccccc1-2,-27%
9,O=c1c2cc3c(cc2c2cccc4c2n1CCC4)OCO3,0%
10,O=C(COc1ccc(Br)cc1Br)N1N=C(c2ccc([N+](=O)[O-])o2)CC1(O)c1ccccc1 (stereo not given),6%
11,Nc1cc(Br)cc2c1[nH]c1ccc(Br)cc12,16%
12,Clc1ccccc1CCc1cc(-c2ccccc2)n[nH]1,-26%
13,O=C(CSc1nnc(-c2ccc(N=Cc3ccc(Cl)cc3)cc2)o1)Nc1ccccc1Cl,-10%
14,COC(=O)CCCCC(=O)N(C(C)C)C(C)C,-5%
15,CCc1ccccc1NC(=O)C(=O)CC(=O)c1ccc(Cl)s1,-2%
16,CCNC(=S)N/N=C/c1ccccn1,-42%
17,[N-]=[N+]=Nc1c(C=O)c(=O)n(-c2ccccc2)c2ccccc12,-1%
18,COc1cc2c(c(O)c1C)C(=O)C(Cl)=CC2=O,99% (active)
19,O=c1[nH]c(=O)c2cc([N+](=O)[O-])cc([N+](=O)[O-])c2[nH]1,6%
20,CCOC(=O)NC(=S)Nc1ccsc1,-4%

row,Compound,growth inhibition
1,O=C(/C(O)=C(\O)C(=O)N(C1CCCCC1)C1CCCCC1)N(C1CCCCC1)C1CCCCC1,-2%
2,Nc1nccc2c1ncn2C1C=C(CO)C(O)C1O (stereo not given),3%
3,NC(=Nc1ccccc1)c1ccc2c(c1)c1c(n2Cc2ccccc2)CCCC1,-7%
4,CC/C(=C(/CC)c1ccc(O)cc1)c1ccc([O-])cc1.CC/C(=C(/CC)c1ccc(O)cc1)c1ccc([O-])cc1.O=C([CH-]C(=O)c1ccccc1)c1ccccc1.O=C([CH-]C(=O)c1ccccc1)c1ccccc1.[Ti+4],60%
5,CC(=O)c1c(O)c2ccc(Cl)cc2[nH]c1=O,36%
6,CCOC(=O)c1cnccc1CC1(C#N)c2ccccc2C=CN1C(=O)c1ccccc1 (stereo not given),-2%
7,O=c1cc(-c2ccccc2)oc(-c2ccccc2)c1,-55%
8,CCCCCC/C=C\C=O,-6%
9,O=C1NC(=O)C(c2ccccc2)(c2ccccc2)C2CC3c4[nH]c5ccccc5c4CCN3CC12 (stereo not given),6%
10,Nc1ccc(-c2ccc(N)cc2S(=O)(=O)O)c(S(=O)(=O)O)c1,0%
11,Oc1ccc2ccccc2c1/C=N\Sc1ccccc1,18%
12,CCCC(C)c1ccc(O)cc1 (stereo not given),1%
13,CCOC(=O)/C(=C\c1ccc(Cl)cc1)C(C)=O,49%
14,O=C(O)C(SC1=NNC2(C(=O)N1)c1ccccc1-c1ccccc12)SC1=NNC2(C(=O)N1)c1ccccc1-c1ccccc12,-19%
15,Cc1sc(Cc2ccccc2)nc1-c1ccc(N=Cc2ccc(N(CCOS(C)(=O)=O)CCOS(C)(=O)=O)cc2)cc1,-10%
16,CCCCc1ccc(Nc2nc(N)c3[nH]cnc3n2)cc1,25%
17,O=C(c1c(F)c(F)c(F)c(F)c1F)n1c(=S)n(C(=O)c2c(F)c(F)c(F)c(F)c2F)c2ccccc21,19%
18,Cc1ccnc2sc3ccccc3c(=O)c12,14%
19,O=[N+]([O-])c1ccc2c(c1)CCc1ccccc1-2,-18%
20,NNc1ccc(Br)cc1,83% (active)
